Laboratory results from PubChem BioAssay (NCATS).
Results filed as inconclusive are left out. Entries that show only a call come without a potency. Values without a mark were called inactive. Active and inactive are the calls of the source. Calls come from the whole dose curve; as a rule, active = well fitted curve in the direction sought with a large enough effect; inconclusive = small, poorly fitted or top-dose-only effect, or another doubt; inactive = no such curve, though single readings can be large; an effect the other way counts as inactive or inconclusive.

Experiments:
[1] = molecular target: Rap guanine nucleotide exchange factor 3 (Homo sapiens) (UniProt O95398); test: Confirmatory qHTS for antagonist of cAMP-regulated guanine nucleotide exchange factor 3 (EPAC1) (AID 1645880); note: nearly all actives have a fitted effect of over 55% in size; note: potency is the fitted concentration of half-maximal effect
Outline: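 Released BODIPY-GDP fluoresces less than Rap1-bound BODIPY-GDP; the signal is followed at 480/540 nm at 5-min intervals over 30 min, after 5 min at room temperature. Reactions contain 100 nM EPAC1, 250 nM RAP1B-BODIPY-GDP and 50 uM GDP; results are normalized to ATA and DMSO.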

[2] = molecular target: Rap guanine nucleotide exchange factor 3 (Homo sapiens) (UniProt O95398); test: Confirmatory qHTS for agonist of cAMP-regulated guanine nucleotide exchange factor 3 (EPAC1) (AID 1645881); note: nearly all actives have a fitted effect of over 75% in size; note: potency is the fitted concentration of half-maximal effect;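 for activation: EPAC1 catalysed release of BODIPY-GDP from Rap1B seen as fluorescence loss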
[3] = molecular target: Rap guanine nucleotide exchange factor 4 (Homo sapiens) (UniProt Q8WZA2); test: Confirmatory qHTS for agonist of cAMP-regulated guanine nucleotide exchange factor 4 (EPAC2) (AID 1645884);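 note: nucleotide exchange releases bodipy-GDP from Rap1 and this lowers its fluorescence; nearly all actives have a fitted effect of over 65% in size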; note: potency is the fitted concentration of half-maximal effect
[4] = molecular target: Rap guanine nucleotide exchange factor 4 (Homo sapiens) (UniProt Q8WZA2); test: Confirmatory qHTS for antagonist of cAMP-regulated guanine nucleotide exchange factor 4 (EPAC2) (AID 1645885); note: nearly all actives have a fitted effect of over 25% in size; note: potency is the fitted concentration of half-maximal effect
[5] = molecular target: Rap guanine nucleotide exchange factor 3 (Homo sapiens) (UniProt O95398); test: Counterscreen qHTS for antagonist of cAMP-regulated guanine nucleotide exchange factor 3 (EPAC1) (AID 1645888)
Outline: (§1)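 Rap1B-BODIPY-GDP 250 nM + GDP 50 uM; cpds 7-pt, final 9.74 nM–152 uM (activator mode) or from 7.32 nM upwards (inhibitor mode); RT; FI 480/540 nm at 5 and 30 min, then ± cAMP, reread.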

[6] = molecular target: Rap guanine nucleotide exchange factor 3 (Homo sapiens) (UniProt O95398); test: Counterscreen qHTS for agonist of cAMP-regulated guanine nucleotide exchange factor 3 (EPAC1) (AID 1645889); note: nearly all actives have a fitted effect of over 40% in size; note: potency is the fitted concentration of half-maximal effect
Outline: as §1

Chain of Rap guanine nucleotide exchange factor 4 (Homo sapiens) (Q8WZA2 whole entry, looked up): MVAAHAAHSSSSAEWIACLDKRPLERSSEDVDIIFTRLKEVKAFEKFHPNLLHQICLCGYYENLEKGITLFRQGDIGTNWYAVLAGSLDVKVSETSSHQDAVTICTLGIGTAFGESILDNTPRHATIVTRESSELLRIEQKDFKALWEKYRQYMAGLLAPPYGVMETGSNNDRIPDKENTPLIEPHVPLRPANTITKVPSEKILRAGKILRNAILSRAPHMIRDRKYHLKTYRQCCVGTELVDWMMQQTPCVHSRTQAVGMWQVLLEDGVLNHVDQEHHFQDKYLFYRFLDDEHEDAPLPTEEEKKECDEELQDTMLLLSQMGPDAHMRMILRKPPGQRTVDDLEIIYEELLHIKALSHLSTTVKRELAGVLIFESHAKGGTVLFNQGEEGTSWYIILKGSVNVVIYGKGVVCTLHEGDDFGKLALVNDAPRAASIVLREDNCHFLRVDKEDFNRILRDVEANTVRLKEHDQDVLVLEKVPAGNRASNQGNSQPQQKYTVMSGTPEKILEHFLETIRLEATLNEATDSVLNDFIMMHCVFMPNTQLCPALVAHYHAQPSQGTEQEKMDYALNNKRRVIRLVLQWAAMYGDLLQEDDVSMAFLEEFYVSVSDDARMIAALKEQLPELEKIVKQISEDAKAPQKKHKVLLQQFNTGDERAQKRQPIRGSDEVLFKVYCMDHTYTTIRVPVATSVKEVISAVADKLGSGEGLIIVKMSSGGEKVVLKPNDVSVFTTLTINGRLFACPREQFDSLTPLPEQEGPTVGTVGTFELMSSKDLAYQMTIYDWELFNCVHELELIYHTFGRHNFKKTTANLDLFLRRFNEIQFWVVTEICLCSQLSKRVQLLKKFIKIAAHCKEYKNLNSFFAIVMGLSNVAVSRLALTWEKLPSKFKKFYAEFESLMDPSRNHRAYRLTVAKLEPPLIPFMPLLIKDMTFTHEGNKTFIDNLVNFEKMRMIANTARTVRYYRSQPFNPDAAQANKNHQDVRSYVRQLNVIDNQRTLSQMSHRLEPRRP
Chain of Rap guanine nucleotide exchange factor 3 (Homo sapiens) (O95398 whole entry, looked up): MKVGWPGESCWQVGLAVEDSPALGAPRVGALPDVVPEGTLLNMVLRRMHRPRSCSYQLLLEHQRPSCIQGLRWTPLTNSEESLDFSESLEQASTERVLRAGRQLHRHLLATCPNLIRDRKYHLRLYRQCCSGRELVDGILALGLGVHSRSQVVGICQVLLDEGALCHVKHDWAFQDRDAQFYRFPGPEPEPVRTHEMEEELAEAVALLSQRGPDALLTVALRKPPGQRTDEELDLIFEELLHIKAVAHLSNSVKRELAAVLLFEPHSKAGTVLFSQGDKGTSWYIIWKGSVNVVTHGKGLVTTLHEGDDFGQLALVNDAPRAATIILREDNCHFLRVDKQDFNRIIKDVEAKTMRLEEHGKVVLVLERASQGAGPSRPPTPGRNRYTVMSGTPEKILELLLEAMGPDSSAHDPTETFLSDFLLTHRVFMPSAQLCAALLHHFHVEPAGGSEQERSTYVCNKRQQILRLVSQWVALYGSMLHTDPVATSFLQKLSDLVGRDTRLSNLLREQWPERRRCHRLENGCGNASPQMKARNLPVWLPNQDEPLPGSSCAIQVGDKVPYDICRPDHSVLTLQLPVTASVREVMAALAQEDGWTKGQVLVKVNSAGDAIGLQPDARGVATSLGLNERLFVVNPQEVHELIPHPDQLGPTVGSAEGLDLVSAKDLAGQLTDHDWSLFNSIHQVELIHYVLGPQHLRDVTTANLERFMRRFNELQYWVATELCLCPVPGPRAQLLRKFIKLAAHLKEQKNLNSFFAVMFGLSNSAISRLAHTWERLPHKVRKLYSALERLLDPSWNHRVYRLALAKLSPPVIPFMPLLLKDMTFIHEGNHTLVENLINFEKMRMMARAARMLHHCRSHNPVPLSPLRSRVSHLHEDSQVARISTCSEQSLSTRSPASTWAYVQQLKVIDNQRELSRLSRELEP

SMILES	Potency [1]	Potency [2]	Potency [3]	outcome [4]	Potency [5]	Potency [6]	Potency [4]	activation [3]	activity change, negative = inhibition [5]	activation [6]
CN1CCN(C(c2ccccc2Cl)c2sc3nc(-c4ccco4)nn3c2O)CC1 (centres undefined)	inactive	inactive	inactive	inactive [at 12.7 µM]	inactive	inactive	–	–	–	–
N#Cc1cc(C(=O)c2ccccc2O)cn(-c2nccs2)c1=O	inactive	112 µM (active)	100 µM (active)	–	inactive	39.8 µM (active)	47.8 µM (active)	–	–	–
Oc1ccccc1-c1nc(NCc2ccccc2)c2ccccc2n1	inactive	inactive	inactive	–	inactive	inactive	inactive	–	–	–
CCN(CC)CCn1c2c(c(SCC(=O)NCc3ccccc3)nc1=O)CCCC2	inactive	inactive	inactive	–	inactive	inactive	inactive	–	–	–
O=C(Nc1ccncc1)c1ccc2ncsc2c1	inactive	inactive	inactive	–	inactive	inactive	inactive	–	–	–
O=C(NC1CCN(Cc2ccccc2)CC1)c1cn(-c2ccccc2)nc1-c1cccnc1	inactive	inactive	inactive	–	inactive	inactive	inactive	–	–	–
O=C(c1ccccc1)c1nn(-c2ccccc2)c(=O)cc1-c1ccccc1	inactive	inactive	inactive	–	inactive	inactive	inactive	–	–	–
CC(=O)c1cccc(OC(=O)C2=CC=CN3CCS(=O)(=O)N=C23)c1	inactive	inactive	inactive	–	inactive	inactive	inactive	–	–	–
Nc1ccc2ccccc2c1C(=O)c1ccccc1	inactive	inactive	inactive	–	inactive	inactive	inactive	–	–	–
CC(C)N(Cc1cn(C)nc1-c1cccc(Cl)c1)Cc1nccn1C	inactive	inactive	–	–	–	–	inactive	1.24% [at 17.1 µM, percent relative to cAMP agonist control]	-5.68% [at 30.8 µM]	15% [at 30.8 µM]
Cc1cc(C)c(C)c(S(=O)(=O)Nc2cccc(S(=O)(=O)Nc3ccccc3C(=O)O)c2)c1C	39.8 µM (active)	inactive	–	–	–	–	inactive	4.6% [at 17.1 µM, percent relative to cAMP agonist control]	-6.25% [at 30.8 µM]	0.792% [at 30.8 µM]
COc1ccccc1Cn1c(=O)oc2ccc(C)cc21	inactive	inactive	inactive	–	inactive	inactive	inactive	–	–	–
CC(C)(C)C(=O)NCc1ccc(C(=O)CN2C(=O)NC3(CCCC3)C2=O)s1	inactive	inactive	inactive	–	inactive	inactive	inactive	–	–	–
Cc1sc(N)c(C(=O)c2ccccc2Cl)c1C	inactive	inactive	inactive	–	inactive	inactive	19 µM (active)	–	–	–
CCOc1cc(/C=N/Nc2ccc(S(=O)(=O)Nc3ccccc3C(=O)O)cc2[N+](=O)[O-])cc(Cl)c1O	33.8 µM (active)	inactive	inactive	–	inactive	inactive	inactive	–	–	–
CCOC(=O)C1=C(C)OC(N)=C(C#N)C1c1ccc(OC)c(CSc2ccccn2)c1 (centres undefined)	inactive	inactive	–	–	–	–	inactive	7.18% [at 17.1 µM, percent relative to cAMP agonist control]	-6.88% [at 30.8 µM]	28.3% [at 30.8 µM]
CCOC(=O)c1c(NC(=O)c2ccc(S(=O)(=O)N3CCC(C)CC3)cc2)sc2c1CCN(C(C)C)C2	inactive	89.1 µM (active)	31.6 µM (active)	inactive [at 12.7 µM]	inactive	44.7 µM (active)	–	–	–	–
NS(=O)(=O)c1ccc(CCNC(=O)c2ccc3nccnc3c2)cc1	47.8 µM (active)	inactive	inactive	–	inactive	inactive	inactive	–	–	–
CCOc1ccc(-n2c(SCC(=O)Nc3ccccc3OC)nc3c(oc4ccccc43)c2=O)cc1	inactive	inactive	inactive	–	inactive	inactive	inactive	–	–	–
O=C(c1ccc(CSCc2ccccc2F)o1)N1CCN(c2ccc(N3CCOCC3)nn2)CC1	inactive	inactive	–	–	–	–	inactive	3.73% [at 17.1 µM, percent relative to cAMP agonist control]	-4.38% [at 30.8 µM]	14.5% [at 30.8 µM]
NNC(=O)c1cccc(COCC(F)(F)C(F)F)c1	inactive	inactive	inactive	–	inactive	inactive	inactive	–	–	–
CSc1nc(N2CCOCC2)c2c3c(sc2n1)CCCC3	inactive	inactive	inactive	–	inactive	inactive	inactive	–	–	–

SMILES	Potency [1]	Potency [2]	Potency [3]	outcome [4]	Potency [5]	Potency [6]	Potency [4]	activation [3]	activity change, negative = inhibition [5]	activation [6]
COc1ccc(S(=O)(=O)Nc2ccc(OCC(=O)O)cc2)c2ccccc12	inactive	inactive	inactive	–	inactive	inactive	47.8 µM (active)	–	–	–
Fc1cccc(Cc2c(-c3ccccc3)nc3ccc(Cl)cn23)c1	inactive	inactive	inactive	–	inactive	inactive	inactive	–	–	–
O=C(c1ccc(Cl)cc1)C(CN1CCCCC1)c1ccccc1 (centres undefined)	37.9 µM (active)	inactive	inactive	–	inactive	inactive	inactive	–	–	–
Cc1ccc(-n2nc3c(=O)n(CCCC(=O)NCc4ccccc4C)nc(C)c3c2C)cc1	inactive	inactive	inactive	–	inactive	inactive	inactive	–	–	–
COC(=O)C1(Cc2ccccc2)NC(c2ccc(F)cc2)C2C(=O)N(C)C(=O)C21 (centres undefined)	inactive	inactive	–	–	–	–	inactive	1.04% [at 17.1 µM, percent relative to cAMP agonist control]	4.27% [at 30.8 µM]	3.32% [at 30.8 µM]
CC(=O)NC(C)c1nc2ccccc2n1Cc1ccccc1Cl (centres undefined)	inactive	inactive	inactive	–	inactive	inactive	inactive	–	–	–
O=C(Nc1ccc(Cl)cc1C(=O)O)c1ccc2c(c1)C(=O)N(Cc1ccco1)C2=O	39.8 µM (active)	inactive	–	–	–	–	inactive	-2.6% [at 17.1 µM, percent relative to cAMP agonist control]	-16.1% [at 30.8 µM]	16.2% [at 30.8 µM]
CCc1nnc(NC(=O)c2cc(-c3ccco3)nc3ccccc23)s1	21.3 µM (active)	inactive	inactive	–	inactive	inactive	inactive	–	–	–
CC(C)c1c(Cl)c(O)c(-c2ccccc2)c(=O)n1-c1ccc(F)cc1	19 µM (active)	inactive	inactive	–	inactive	inactive	inactive	–	–	–
CC(C)CNc1cc(Cl)c(S(=O)(=O)NCC(C)C)cc1C(=O)O	inactive	inactive	–	–	–	–	inactive	1.7% [at 17.1 µM, percent relative to cAMP agonist control]	8.12% [at 30.8 µM]	-0.574% [at 30.8 µM]
Cc1ccc2nc(-c3ccc(Cl)cc3)c(Cc3ccccc3C(F)(F)F)n2c1	inactive	inactive	–	–	–	–	inactive	10.6% [at 17.1 µM, percent relative to cAMP agonist control]	0.28% [at 30.8 µM]	-0.77% [at 30.8 µM]
CCN1C(=O)/C(=C/C=C2/SCCN2C)SC1=S	inactive	79.4 µM (active)	–	–	–	11.2 µM (active)	inactive	20% [at 17.1 µM, percent relative to cAMP agonist control]	0.532% [at 30.8 µM]	–
CN(C)C(=O)CSc1nc(-c2ccccc2)c(-c2ccccc2)o1	inactive	inactive	–	–	–	–	inactive	5.35% [at 17.1 µM, percent relative to cAMP agonist control]	3.97% [at 30.8 µM]	9.57% [at 30.8 µM]
C=CCOC(=O)C1=C(C)Nc2nnnn2C1c1cccs1 (centres undefined)	inactive	inactive	inactive	–	inactive	inactive	inactive	–	–	–
COc1cc(SC)ccc1C(=O)N(Cc1ccccc1)c1ccccc1	inactive	inactive	inactive	–	inactive	inactive	23.9 µM (active)	–	–	–
CC(=O)NC(c1ccc(C)cc1)c1cc(Cl)c2cccnc2c1O (centres undefined)	inactive	inactive	inactive	–	inactive	inactive	inactive	–	–	–
O=C(NCc1ccncc1)C1Cc2c(-c3ccccc3Oc3ccccc3)ccnc2O1 (centres undefined)	inactive	inactive	inactive	–	inactive	inactive	inactive	–	–	–
Cc1ccsc1C(=O)OCC(=O)NCCNC(=O)COC(=O)c1sccc1C	inactive	inactive	inactive	–	inactive	inactive	inactive	–	–	–
CCOC(=O)c1ccccc1NC(=S)N1CCC(N2CCCCC2)CC1	inactive	inactive	inactive	–	inactive	inactive	inactive	–	–	–
COc1ccc(N(C)C(=O)c2oc(=O)c3ccccc3c2-c2ccc(C)cc2)c(OC)c1	inactive	inactive	inactive	–	inactive	inactive	inactive	–	–	–
Cc1ccc2nc(NC(=O)CSc3ncnc4c3oc3ccccc34)sc2c1	inactive	inactive	inactive	–	inactive	inactive	inactive	–	–	–
CCOc1cc(C2C3=C(CC(C)(C)CC3=O)N(CCOC)C3=C2C(=O)CC(C)(C)C3)ccc1O	inactive	inactive	inactive	–	inactive	inactive	inactive	–	–	–
